Results published in PubChem BioAssay (NCATS).
Results filed as inconclusive are left out. The source made the active and inactive calls. Calls follow the shape of the dose curve; as a rule, active = well fitted inhibition curve with a large enough effect; inconclusive = small, poorly fitted or top-dose-only effect, or effect the other way; inactive = flat fitted curve, though single readings scatter.

The compounds below were run against Ubiquitin carboxyl-terminal hydrolase 2 (Homo sapiens) (UniProt O75604) (assay: qHTS Validation Assay for Inhibitors of Ubiquitin-specific Protease USP2a Using CHOP2 as the Reporter (AID 463106)). Details: USP2a cleavage of CHOP2 reporter, enzymatic; series mostly up to 38.3 µM.
Excerpt: NIH Molecular Libraries Screening Centers Network [MLSCN]
NIH Chemical Genomics Center [NCGC]
PI Name: Nicholson, Ben. Progenra Inc, Malvern, PA
Homeostasis of cellular proteins is maintained through a combination of synthesis and degradation. The pathway that accounts for the majority of protein degradation is the ubiquitin-proteasomal pathway. Ubiquitin (Ub) is highly conserved in all cells and the generation of a multi-Ub chain typically targets proteins for degradation by the proteasome. However, ubiquitination is highly reversible and dynamic. Deubiquitination, the reverse process, is catalyzed through the action of enzymes referred to as isopeptidases or deubiquitinating enzymes (DUBs). This group of enzymes is collectively responsible for maintaining adequate pools of free ubiquitin and regulating the ubiquitination status of cellular proteins. The class of DUBs referred to as the ubiquitin-specific proteases (USP) family functions endoproteolytically to cleave Ub chains from a wide range of protein substrates. USP2a deubiquitinates fatty acid synthase (FASN) which has recently been identified as an emerging oncology target. To identify inhibitors of USP2a a cell-free assay was employed.
The reporter enzyme chosen is an enterokinase called CHOP2, which is activated when the Ub is cleaved by USP2. The free and now activated reporter can subsequently act on its reporter substrate. […] The assay was developed by Progenra, Inc. and has been licensed for sale by LifeSensors, Inc. as Ub-CHOP2-Reporter-Kit (#PR1101).
NCGC Assay Protocol Summary:
The assay buffer, prepared fresh at the day of the assay, contains 20mM Tris-HCl pH 8.0, 2mM CaCl2, 2mM beta-Mercaptoethanol, 0.05% CHAPS. 3ul of 20nM (10nM final) USP2 core, which is stored on ice, is dispensed into a medium-binding black solid Kalypsys 1,536 well plate using the Kalypsys dispenser. The assay plate is then pinned with 23nL compound with the Kalypsys pintool in columns 5-48. The controls are pinned as follows: column 1 two-fold dilutions of 2M NEM in duplicate; column 2 2M NEM (final concentration 38.2mM); column 3&4 DMSO. The assay plate is incubated at RT for 30min. Subsequently, 1.5uL of 100nM (25nM final) Ub-CHOP2 and 1.5uL of 100nM (25nM final) Reporter Substrate (both stored on ice and protected from light) were dispensed into the plate using the Kalypsys dispenser. Plates were read after 60min RT incubation on a ViewLux (Perkin Elmer) plate reader using the following wavelengths Ex 485nm /Em 531nm.
Data were normalized to the to AC100 inhibition (NEM). Concentration-response curves were fitted to the normalized data and the concentration-response curves were then classified based on curve quality (r2), response magnitude and degree of measured activity. The time zero reading was used to flag fluorescence artifacts.
Keywords: ubiquitination, deubiquitination, proteases, profluorescent, MLSMR, MLPCN, NIH Roadmap, qHTS, NCGC

Sequence of Ubiquitin carboxyl-terminal hydrolase 2 (Homo sapiens) (O75604 whole entry, looked up): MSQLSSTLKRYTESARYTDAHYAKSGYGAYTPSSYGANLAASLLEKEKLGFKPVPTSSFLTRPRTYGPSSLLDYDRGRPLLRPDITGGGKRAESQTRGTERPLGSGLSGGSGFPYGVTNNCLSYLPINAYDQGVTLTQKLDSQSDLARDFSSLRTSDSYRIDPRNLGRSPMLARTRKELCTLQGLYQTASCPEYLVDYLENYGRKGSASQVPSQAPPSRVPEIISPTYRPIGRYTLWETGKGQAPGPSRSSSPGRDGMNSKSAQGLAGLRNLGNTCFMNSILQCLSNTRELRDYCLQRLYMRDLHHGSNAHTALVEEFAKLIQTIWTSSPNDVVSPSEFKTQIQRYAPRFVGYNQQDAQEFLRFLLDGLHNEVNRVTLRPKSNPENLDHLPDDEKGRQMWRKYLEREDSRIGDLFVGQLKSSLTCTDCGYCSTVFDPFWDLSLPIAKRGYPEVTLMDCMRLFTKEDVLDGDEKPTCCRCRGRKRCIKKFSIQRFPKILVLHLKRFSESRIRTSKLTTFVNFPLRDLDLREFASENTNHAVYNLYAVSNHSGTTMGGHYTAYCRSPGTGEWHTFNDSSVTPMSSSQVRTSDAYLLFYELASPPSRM

Compound	outcome
NC(=O)c1ccc2[nH]ccc2c1	inactive
CC1CC2C3CCC4=CC(=O)C=C[C@]4(C)[C@@]3(F)[C@@H](O)C[C@]2(C)[C@@]1(O)C(=O)CO (stereo partly specified)	inactive
OCc1ccc(-c2nn(Cc3ccccc3)c3ccccc23)o1	inactive
Nc1nc(N)c2nc(CNc3ccc(C(=O)NC(CCC(=O)O)C(=O)O)cc3)cnc2n1 (stereo unspecified)	inactive
Cc1ccc(S(=O)(=O)N[C@@H](Cc2ccccc2)C(=O)CCl)cc1	inactive
NC(=O)c1cccc(N)c1	inactive
CCN(CC)CCn1c(=O)c(Cc2ccc(OC)cc2)nc2ccccc21	inactive
CCCCS(=N)(=O)CCC(N)C(=O)O (stereo unspecified)	inactive
CC(C)NCC(O)c1ccc(NS(C)(=O)=O)cc1 (stereo unspecified)	inactive
O=C(O)C1CCCN(CCC=C(c2ccccc2)c2ccccc2)C1 (stereo unspecified)	inactive
CC1=C(C(=O)O)N2C(=O)[C@@H](NC(=O)C(N)c3ccccc3)[C@H]2SC1 (stereo partly specified)	inactive
COc1cc2ncnc(Nc3cccc(Cl)c3)c2cc1OC	inactive
COc1cc2nc(N3CCCN(C)CC3)nc(NC3CCN(Cc4ccccc4)CC3)c2cc1OC	inactive
CC(=O)[C@H]1CC[C@H]2[C@@H]3CCC4=CC(=O)CC[C@]4(C)[C@H]3CC[C@]12C	inactive
CCN(CC)CC#CCOC(=O)C(O)(c1ccccc1)C1CCCCC1 (stereo unspecified)	inactive
CCN1CCCC1CNC(=O)c1cc(S(N)(=O)=O)ccc1OC (stereo unspecified)	inactive
